Reference: PubChem BioAssay
Unmarked numbers belong to inactive results. Calls of active or inactive are those of the source. Cut-off read from the data, not from the text of the source: active = inhibition above about 36%; inactive = the rest.

Test system: transactivating tegument protein VP16 (Human herpesvirus 1)
Experiment: compounds suppressing VP16-driven luciferase signal – cell-based, luminescence, single concentration, counter-screen for SRC2 inhibitor project (AID 652007)
Conditions: cell-based VP16 transactivation luciferase reporter, at 8.9 µM, hits give high values

Compound	inhibition
CCN(CC)Cc1nc2c(c(=O)[nH]1)C(CC)(CC)Cc1ccccc1-2	-14.9%
CC(=O)Nc1cc(-c2ccc(C(=O)NC3CC3)cc2)cn2c(-c3cccc(C(F)(F)F)c3)cnc12	-9.85%
COc1ccc(O)c(/C=N/NC(=O)c2ccc(CSc3nc(C)cc(C)n3)cc2)c1	0.19%
Cc1cc(C(=O)CN2C(=O)c3ccccc3S2(=O)=O)c(C)n1-c1ccccc1	-10.4%
COc1cccc(-c2nc(-c3ccccn3)no2)c1	-20.4%
COc1ccccc1NS(=O)(=O)c1ccc(C)c(C(=O)NC2CCN(Cc3ccccc3)CC2)c1	17.2%
COc1ccccc1C(C)NC(=O)C1CCN(S(=O)(=O)c2cccs2)CC1 (stereo not given)	-3.74%
CNc1ccccc1C(=O)OC(C)C(=O)Nc1ccc(Cl)cn1 (stereo not given)	-10.2%
CCCSc1nnc(Sc2nnnn2-c2ccccc2)s1	7.33%
CCNC(=O)NC(=O)COC(=O)CCCSc1nc2ccccc2s1	5%
O=C(O)c1ccccc1C(=O)Nc1ccc(Oc2ccc3ccccc3c2)cc1	36.4% (active)
COc1cccc(NC(=O)Nc2nnc(CC(=O)NCc3ccccc3)s2)c1	-17.5%
CC1CN(C(=O)CCC(=O)N2CCN(c3cccc(C(F)(F)F)c3)CC2)c2ccccc2O1 (stereo not given)	15.6%
Cc1ccc(C2CC(c3cccs3)=NN2C(=O)CCl)cc1 (stereo not given)	6.45%
Cc1nc(=O)c(-c2ccccc2)c(C)n1-c1ccccc1Cl	-4.06%
C[C@@H]1CCN(C2CC2)S(=O)(=O)c2ccc(N3CCC[C@H]3C)cc2O1	-8.49%
O=S(=O)(c1ccc(Cl)cc1)N1CCCC1c1nc(-c2ccc(Cl)cc2)no1 (stereo not given)	-5.4%
COC(=O)c1cnn(-c2ccc(Cl)cc2)c1/C=N/NC(N)=S	22%
COC(=O)c1cc(C(=O)OC)cc(S(=O)(=O)Nc2ccc(Cl)c(N)c2)c1	-6.46%
O=C(CN1CCN(S(=O)(=O)c2ccc(F)c(F)c2)CC1)Nc1ccccc1C(=O)NC1CC1	-15.4%

Compound	inhibition
O=c1c(Br)ccc(Br)cc1Br	97.7% (active)
CCOC(=O)c1ccccc1NC(=O)Cn1c(-c2nonc2N)nc2ccccc21	-1.87%
Cc1ccc2nc(C)cc(Nc3ccc4c(c3)OCCO4)c2c1	-23.7%
CCN(CC)CCNC(=O)c1ccc(NC(=O)c2ccc(S(=O)(=O)N3CCCC3)cc2)cc1	-4.61%
COc1ccc(CNCc2ccc(C(F)(F)F)cc2)cc1OC	0.19%
CCOC(=O)c1[nH]c(=S)n(-c2ccccc2)c1C(=O)OCC	-1.17%
CCOC(=O)C1(Cc2ccc(Cl)cc2)CCN(C(C)Cc2ccc(O)c(OC)c2)CC1 (stereo not given)	15.9%
Cc1cccc(NC(=S)NNc2ncc(C(F)(F)F)cc2Cl)c1	24.3%
CCN(CC)S(=O)(=O)c1ccc(Cl)c(NC(=O)COc2ccc(OC)cc2[N+](=O)[O-])c1	-24.3%
COc1ccc(-n2c(SCC(=O)NN=Cc3c(O)ccc4ccccc34)nnc2-c2ccc(C(C)(C)C)cc2)cc1	-13%
O=S(=O)(c1ccccc1)N1CCC(O)(CSc2ccc(F)cc2)CC1	-1.83%
Cc1ccc(C(=O)NCc2cccc(C(F)(F)F)c2)cc1S(=O)(=O)N1CCCCC1	-7.82%
CSc1nnc(NC(=O)c2nc(S(=O)(=O)Cc3cccc(C)c3)ncc2Cl)s1	41.9% (active)
Cc1cccc(C)c1NC(=O)CN1CCN(C/C=C/c2ccccc2)CC1	-15.1%
COCCN=C1Sc2nc3c(C)cccc3cc2CN1Cc1ccco1	-12%
CC(=O)Nc1nc(-c2ccc3c(c2)CCN3C(=O)C2CC2)c(C)s1	13.2%
CCOc1ccc(-c2nc(CSCC(=O)N3CCN(c4cccc(OC)c4)CC3)c(C)o2)cc1	23.2%
C=C1CCC2C(C)(C)CCC[C@]2(C)[C@H]1CC1=C(O)C(=O)C(CO)=CC1=O (stereo not given in full)	93.6% (active)
O=C(NC12CC3CC(CC(C3)C1)C2)C1CC(=O)N(c2ccccc2)C1 (stereo not given)	9.52%
O=S(=O)(C/C(=C/CO)S(=O)(=O)c1ccccc1)c1ccccc1	79.3% (active)
